# Screening results: PubChem, National Center for Advancing Translational Sciences (NCATS)
# MARV entry inh – Marburg virus entry inhibition; AID 540276; Potency, µM (doses to about 37.8 µM), without a hit: at the top dose activity change, negative = inhibition, usual class: inhibitors; Marburg virus pseudotyped entry inhibition, cell reporter; 300,000 compounds, 1.8% hits; calls by dose curve; tested in HEK293 cells; also: potency is read from the fitted curve at half-maximal effect; % is scaled to controls: 0 for no effect and ±100 for the full control effect
# Vaccinia Venus – vaccinia inhibition (Venus reporter) | Vaccinia virus Venus reporter expression, fluorescence | Potency, µM (highest dose often 36.5 µM), without a hit: at the highest dose activity change, negative = inhibition, actives largely listed as inhibitors | 330,000 compounds, 0.46% hits | AID 720580; calls by dose curve; tested in A549 cells; also: potency is read from the fitted curve at half-maximal effect; % is scaled to controls: 0 for no effect and ±100 for the full control effect; nearly all actives have a fitted effect of over 30% in size
# CHX counter – counter-screen hit for Shiga toxin inhibitors, cycloheximide; cell reporter, cycloheximide protein synthesis inhibition counterscreen; max response, %; 300,000 compounds, 12% hits; in the data active = max response mostly above about 13%, no sharp cut-off; inactive = mostly below about 14%; also: read at 38.3 µM for the half of the compounds with a filed dose; 0% is about no effect
# VACV mCherry inh – vaccinia inhibition (mCherry reporter); Vaccinia virus mCherry reporter infection, fluorescence; AID 720579; Potency, µM (doses to about 36.5 µM), inactives show at the highest dose activity change, negative = inhibition, actives largely listed as inhibitors; 310,000 compounds, 0.63% hits; calls by dose curve; tested in A549 cells; also: potency is read from the fitted curve at half-maximal effect; % is scaled to controls: 0 for no effect and ±100 for the full control effect; nearly all actives have a fitted effect of over 35% in size
# Shiga toxin inh – blocks Shiga toxin action in Vero cells; Vero cells, Shiga toxin protein synthesis inhibition reporter; inhibition, % at 38.7 µM; 290,000 compounds, 9.2% hits; AID 2315; in the data active = inhibition mostly above about 28%, no sharp cut-off; inactive = mostly below about 43%; also: 0% is about no effect
# Lassa entry inh – Lassa virus entry inhibition. Potency, µM (series often up to 37.9 µM), for inactives: at the top dose activity change, negative = inhibition, actives largely listed as inhibitors. 300,000 compounds, 1.2% hits. Lassa virus pseudotype entry inhibition, cell reporter; calls by dose curve; tested in HEK293 cells; also: potency is read from the fitted curve at half-maximal effect; % is scaled to controls: 0 for no effect and ±100 for the full control effect; nearly all actives have a fitted effect of over 50% in size
# * marks the source's active call; other numbers are inactive results; i = inactive; ? = inconclusive; . = no result shown; + = active, no number; [ ] = another dose, or the depositor's remark. The entries come from a sample that favours hits as a whole.
SMILES,MARV entry inh,Vaccinia Venus,CHX counter,VACV mCherry inh,Shiga toxin inh,Lassa entry inh
COCCOC(=O)N/C=C\c1nc2ccccc2c(=O)[nH]1,?,-27.1%,-2.5,?,22.3,?
Cc1ccc(Cl)cc1NC(=O)CN(C)S(=O)(=O)c1ccc2c(c1)n(C)c(=O)c(=O)n2C,15.8%[46.1 µM],0.5%,.,-14.2%,.,12.2%[46.1 µM]
O=C(NNC(=S)NC1CCCCC1)c1ccc2c(c1)OCO2,0.8%,-14.7%,-2.4,-14.8%,-4.1,19.6%
CCOC(=O)N/C(N)=N/c1nc2ccccc2s1,-18.2%,.,33.7*,.,66.1*,?
Cc1nn(Cc2ccccc2)c(Cl)c1C(=O)NCc1ccco1,-11.0%,4.4%,9.9,-3.7%,-1.5,-28.9%
O=C(Cc1cccs1)NCc1cccc(Cl)c1,.,.,41.3*,.,88.7*,.
CC(C)Oc1ccc(C(=O)Nc2ccc(Cl)c(S(=O)(=O)Nc3ccc(Cl)cc3)c2)cc1,?,?,2.6,?,13.3,11.2µM*
O=C(N/N=C/c1ccncc1)c1cccc(NC(=O)c2ccccc2Cl)c1,-0.5%,-1.9%,-0.8,-13.9%,-3.7,4.6%
Cc1cc(C)n2nc(-c3cccc(Br)c3)cc2n1,2.8%[46.1 µM],-11.2%,31.8*,-8.8%,.,?
COc1ccc(CC(=O)OC(C)C(=O)Nc2ccc(Cl)cn2)cc1 (configuration not stated),10.7%,-11.0%,.,-17.7%,.,0.3%
CCOC(=O)c1nnn(-c2nn3nnnc3c3ccccc23)c1C,17.4%,?,1.5,8.91µM*,31.4,0.8%
N/C(=N\OC(=O)c1cccc(Cl)c1)c1ccccn1,3.66µM*,-9.2%,42.1*,-5.7%,45.9,7.94µM*
COc1ccccc1/C=C/C(=O)c1ccc(NC(C)=O)cc1,12.6µM*,?,21.3*,?,32.2,11.2µM*
Cn1ccnc1SCC(=O)Nc1ccc2c(c1)COC2=O,23.6%,-19.3%,14.5,.,52.0*,7.4%
Cc1cc(NC(=O)c2nn(C)c(C)c2Br)no1,.,.,44.7*,.,80.9*,.
O=C(NC(=S)Nc1ccc2[nH]c(=O)[nH]c2c1)c1ccccc1F,4.9%[46.1 µM],-16.8%,15.1,i,25.2,-3.8%[46.1 µM]
CCCSc1nnc2c(n1)OC(c1cccs1)Nc1ccc(Br)cc1-2 (configuration not stated),9.9%[46.1 µM],4.8%,.,-7.6%,.,1.3%[46.1 µM]
CCc1ccc(OCCNC(=O)c2cc(SC)ccc2Cl)cc1,0.9%,-14.3%,-2.9,-2.3%,-1.9,-2.9%
CCc1nc(Nc2ccc3c(c2)OCCO3)c2oc3ccccc3c2n1,-50.0%,.,16.7*,.,5.6,-24.7%
Cc1nn(-c2ccccc2)c(C)c1/C=N/NC(=O)c1cc(-c2ccc(Br)s2)[nH]n1,7.3µM*,.,-0.7,.,-4.7,6.51µM*
COc1ccc2c(C)c(CC(=O)NCCc3ccccc3)c(=O)oc2c1OC,-0.2%[46.1 µM],-7.5%,.,-8.2%,.,8.6%[46.1 µM]
O=C(Nc1sc2c(c1C(=O)O)CCC2)c1cccc(Cl)c1,?,-18.6%,44.2*,-0.6%,70.4*,-29.3%[46.1 µM]
O=C(CSc1nc2ccccc2c(=O)n1-c1ccccc1)NCc1ccco1,-17.1%,-19.5%,41.7*,.,41.4,13.4%
COc1ccc(NS(=O)(=O)c2ccc(C)c(NC(=O)NC3CCCCC3)c2)cc1,?,-29.6%,8.2,i,21.3,10µM*
CCCCOc1ccc(CNC(=O)CN2CCSc3ccccc32)cc1,.,1.1%,.,4.0%,.,17.5%[46.1 µM]
SMILES,MARV entry inh,Vaccinia Venus,CHX counter,VACV mCherry inh,Shiga toxin inh,Lassa entry inh
CC(C)OC(=O)c1cc2ccccc2[nH]1,9.1%,.,23.3*,.,53.9*,3.4%
CCC(C(=O)N1CCC(C(N)=O)CC1)n1nc(C)n2c(cc3occc32)c1=O (configuration not stated),0.2%[46.1 µM],-9.3%,-2.0,-1.6%,-6.1,17.6%[46.1 µM]
O=C(Cc1ccc(F)cc1)Nc1ccc(F)c([N+](=O)[O-])c1,12.4%[46.1 µM],-7.4%,-1.4,-10.7%,-12.9,-8.4%
Cc1ccc(OCCCn2c(=O)sc3ccccc32)cc1,?,-11.2%,24.2*,-14.7%,18.8,4.6%
CCCn1c(SCC(=O)Nc2ccccc2Cl)n[nH]c1=O,.,.,-5.6,.,-4.2,.
O=C(/C=C\c1ccc(-c2ccccc2)o1)c1ccccc1,?,-17.4%,42.1*,-14.0%,110.4*,?
O=C(Nc1ccccc1)C1C2CCCCC21 (configuration not stated),16.0%,-11.2%,21.8*,-8.8%,64.6*,0.9%
Cc1cc(C)n2ncc(-c3cccc(Br)c3)c2n1,?,-4.8%,64.6*,-6.7%,55.0*,20.9%[46.1 µM]
Cc1nc(N2CCN(c3ccccn3)CC2)c2c(C)c(C(=O)N3CCN(c4ccccc4F)CC3)sc2n1,7.94µM*,-21.0%,-3.9,-26.3%,-3.4,?
Cc1ccc(-c2noc(CSc3nnc(CCc4ccccc4)n3-c3ccccc3)n2)cc1,?,.,2.2,.,-9.0,?
COc1ccc(/C=C/c2ccc3cccc(O)c3n2)cc1Br,.,.,47.7*,.,115.3*,.
Cc1csc2nc(-c3ccc(NS(=O)(=O)c4cccc(F)c4)cc3)cn12,.,-12.2%,.,-20.9%,.,10.6%[46.1 µM]
O=C(Nc1ccc(N2CCOCC2)nc1)c1ccccc1Cl,3.5%,-15.1%,28.8*,-19.4%,27.7,14.4%
O=C(NCc1ccc2c(c1)CCN2C(=O)c1ccccc1)c1ccco1,.,-5.0%,.,-15.9%,.,-13.4%[46.1 µM]
COc1cc(OC)c(NC(=O)c2cc(C(C)=O)n3ccccc23)cc1Cl,.,-14.2%,.,-20.0%,.,?
CCOC(=O)N1CCN(C(=O)CSc2nnc(-c3ccc(C)c(C)c3)o2)CC1,.,?,-1.7,10µM*,9.5,.
c1ccc(CCc2nc(-c3ccccc3)no2)cc1,-1.8%,4.1%,34.5*,-6.7%,128.6*,?
Nc1nc(CSc2nc3ccccc3s2)nc(N2CCCCC2)n1,-13.0%,-22.3%,2.4,.,7.4,?
Nc1ccc(C(=O)OCCCc2nc3cc4ccccc4cc3[nH]2)cc1,.,.,16.3,.,25.6,.
COc1ccc(Br)cc1CNC(=O)CCSCc1ccc(Cl)cc1,.,-4.3%,.,-11.4%,.,9.1%[46.1 µM]
Fc1ccccc1CNCc1ccc2c(c1)OCO2,.,.,18.8*,.,22.0,.
CC(=O)c1cccc(NC(=O)c2cc(C)nc3c2c(C)nn3-c2cccc(Cl)c2C)c1,.,-18.6%,.,-16.5%,.,21.6%[46.1 µM]
CCOC(=O)N/N=C(\C)c1ccc(Oc2ncccn2)cc1,.,.,-9.6,.,-7.0,.
CCN(c1ccccc1)S(=O)(=O)c1ccc(NC(=S)NC(=O)c2cccs2)cc1,?,?,16.8,-8.7%[1.46 µM],30.3*,?
Cc1cc(NC(=O)CN2CCCC(C)C2)no1 (configuration not stated),-15.5%[46.1 µM],-8.9%,12.8*,-11.8%,48.9*,-10.2%
Clc1ccc(OCc2cn3ccccc3n2)c2ncccc12,?,-4.5%,37.2*,-3.6%,89.8*,-2.5%
O=C(CN1C(=O)S/C(=C/c2ccc(N3CCOCC3)cc2)C1=O)N1CCOCC1,?,-7.6%,17.4*,i,35.6*,0.8%
CCS(=O)(=O)NCCc1csc(-c2ccc(OC)c(OC)c2)n1,.,.,0.8,.,-9.0,.
